Screening data deposited in PubChem by National Center for Advancing Translational Sciences (NCATS).
HPGD inh = blocks human HPGD enzyme activity; Potency, µM, for the others: at the top dose activity change, negative = inhibition, usual class: inhibitors; purified HPGD, NADH fluorescence kinetic, PGE2 substrate; AID 894; actives 4.3% (n = 150,000); active means well fitted inhibition curve with a large enough effect, not every such curve was filed as active; inconclusive means small, poorly fitted or top-dose-only effect, or another doubt; inactive means no such curve, though single readings can be large or run the other way
Target sequence (P15428 whole entry, looked up): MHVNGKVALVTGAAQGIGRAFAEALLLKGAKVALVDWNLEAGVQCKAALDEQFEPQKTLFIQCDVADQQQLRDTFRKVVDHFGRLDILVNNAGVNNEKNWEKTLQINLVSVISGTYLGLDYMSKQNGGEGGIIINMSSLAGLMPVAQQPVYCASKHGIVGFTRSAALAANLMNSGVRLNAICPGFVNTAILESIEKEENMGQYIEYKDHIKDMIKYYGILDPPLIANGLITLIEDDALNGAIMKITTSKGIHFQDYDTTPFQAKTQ
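20 nM HPGD preincubated 15 min at room temperature with compound in 50 mM Tris-HCl pH 8, 0.01% Tween 20. Started with 1 mM NAD+ and 30 uM prostaglandin E2; NADH fluorescence (360/450 nm) read 5 times over 30-s intervals, last minus first.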
NPSR antagonist = blocks cAMP signaling of the human neuropeptide S receptor | Q6W5P4 | CHO-NPSR cells, cAMP TR-FRET, antagonist mode | Potency, µM (series often up to 38.3 µM), for inactives: top-dose activity change, negative = inhibition, actives largely listed as inhibitors | actives 1% (n = 220,000) | AID 1461; further: nearly all actives have a fitted effect of over 50% in size
Tau fluor cs = counter-screen for tau fibril formation inhibitors; tau K18 P301L Alexa594 fluorescence, heparin fibrillization; Potency, µM (top dose mostly 57.7 µM), for the others: top-dose activity change, negative = decrease; actives 0.93% (n = 280,000); AID 1463; further: nearly all actives have a fitted effect of over 55% in size
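Human tau K18 P301L (15 uM unlabeled, 0.24 uM Alexa 594-labeled) in 100 mM sodium acetate pH 7 with 20 uM heparin, 6 hr at 37 C. ThT 30 uM added, 1 hr ambient; Alexa 594 FP and total fluorescence read at 555/632 nm.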
Tau ThT inhib = blocks human tau fibril formation measured by thioflavin T; P10636; recombinant tau K18 P301L (four-repeat tau fragment), heparin-induced fibrillization, ThT fluorescence; Potency, µM (doses to about 57.4 µM), for inactives: at the highest dose activity, negative = inhibition, most hits filed as inhibitors; actives 2.1% (n = 270,000); AID 1460; further: nearly all actives have a fitted effect of over 55% in size
Target sequence (P10636 561-689 P618L limits assumed): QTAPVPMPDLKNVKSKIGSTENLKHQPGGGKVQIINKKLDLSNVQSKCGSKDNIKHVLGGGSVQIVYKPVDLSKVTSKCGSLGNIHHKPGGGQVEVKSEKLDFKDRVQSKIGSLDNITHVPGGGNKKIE
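Recombinant human tau K18 fragment […] carrying P301L, 15 uM unlabeled plus 0.24 uM Alexa 594-labeled, was fibrillized with 20 uM heparin in 100 mM sodium acetate pH 7 for 6 hr at 37 C; 30 uM ThT fluorescence read after 1 hr.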
ALDH1A1 inh = blocks purified human ALDH1A1 activity. Purified ALDH1A1, NADH fluorescence, propionaldehyde substrate. AID 1030. P00352. actives 7.3% (n = 220,000). Potency, µM (highest dose often 75.3 µM), inactives show at the top dose activity, negative = inhibition, most hits filed as inhibitors; active means well fitted inhibition curve with a large enough effect, not every such curve was filed as active; inconclusive means small, poorly fitted or top-dose-only effect, or another doubt; inactive means no such curve, though single readings can be large or run the other way;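 further: plate controls were no enzyme wells and a reference inhibitor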
Tau fibril FP = tau fibrillization inhibition (FP) | P10636 | K18 P301L tau heparin fibrillization, Alexa594 FP, 6 h | AID 1468 | Potency, µM (doses to about 57.7 µM), without a hit: top-dose activity, negative = inhibition, hits mostly inhibitors | actives 0.39% (n = 280,000); further: nearly all actives have a fitted effect of over 55% in size
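Compound effects on tau fibrillization are measured by Alexa 594 fluorescence polarization (ex 555, em 632 nm). K18 P301L tau is used at 15 uM with 0.24 uM labeled tracer, and 20 uM heparin induces aggregation over 6 hr at 37 C.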
* = called active by the depositor; ? = inconclusive; nt = no result shown; [ ] = another dose, or the depositor's remark. Rows were chosen to be rich in hits. Some 9.5% of all compounds tested hit in one or more screens of this group. Unless noted, the call rests on the fitted dose curve; in most records, active means well fitted curve in the direction sought with a large enough effect; inconclusive means small, poorly fitted or top-dose-only effect, or another doubt; inactive means no such curve, though single readings can be large; an effect the other way counts as inactive or inconclusive. Unless noted, on the % scale 0 is the no-effect control and ±100 the full control effect; potency means the concentration at half of the fitted maximal effect.

SMILES	HPGD inh	NPSR antagonist	Tau fluor cs	Tau ThT inhib	ALDH1A1 inh	Tau fibril FP
Cc1cc(C(C#N)c2ccccc2)n2ncnc2n1 (stereo unspecified)	-7.1%	-23.4%[46.1 µM]	0.7%	-0.7%	?	-0.8%
CCN1C(=O)/C(=C2/C=Cc3ccccc3N2C)OC1=S	-4.9%	-3.7%[46.1 µM]	-14.7%	3.16µM*	-1.4%	-3.5%
Cn1c(C(C#N)C2=C(Cl)C(=O)N(c3ccccc3)C2=O)nc2ccccc21 (stereo unspecified)	-22.9%	?	15.8µM*[quencher]	12.6µM*	?	?
COc1ccccc1CNc1nccn(-c2ccccc2)c1=O	nt	nt	-8.9%	-8.6%	nt	-6.9%
COc1ccccc1/C=C/C=N/N1CCN(Cc2ccccc2)CC1	-12.0%	7.2%	-28.7%	-20.2%	?	-1.2%
O=C(CSCc1ccc(Cl)cc1)NN=C1CCCC1	-2.9%	6.2%	-3.2%	-5.4%	?	2.5%
CCCOc1ccc(/C=C2\SC(=S)N(CC3CCCO3)C2=O)cc1 (stereo unspecified)	-6.7%	-18.4%	-10.2%	?	6.31µM*	-5.0%
O=S(=O)(CCN1CCCCC1)Oc1ccc(Cl)cc1Cl	nt	30.3%	-10.8%	?	nt	-0.8%
COc1ccc(CN2CCN(C(=O)C3CCN(S(=O)(=O)c4cccs4)CC3)CC2)c(OC)c1OC	nt	9.9%	-8.6%	-10.7%	?	-0.1%
O=C1CC(c2nc3ccccc3n2CCCOc2ccccc2)CN1c1ccc(F)cc1 (stereo unspecified)	nt	nt	-10.4%	?	nt	0.8%
Cc1cc(C)n2[nH]c(=O)c(N=Nc3cccc(Cl)c3)c2n1	-19.5%	-29.3%[46.1 µM]	-8.4%	?	7.9%	2.2%
O=C(Nc1ccc(N2CCN(C(=O)c3ccco3)CC2)cc1)c1ccco1	nt	-5.0%	-5.2%	?	-2.9%	4.4%
O=C(N/N=C/c1ccccc1)c1ccc(N2CCOCC2)c([N+](=O)[O-])c1	-26.3%	-0.2%	-2.2%	3.4%	?	-3.9%
O=C(CSCc1ccccc1Cl)NN=C1CCCCCC1	-17.2%	0.2%[46.1 µM]	-12.0%	-21.7%	22.4µM*	-0.4%
O=C(CSCc1nc2c(nnn2Cc2ccc(F)cc2)c(=O)[nH]1)Nc1c(Cl)cc(Cl)cc1Cl	nt	-43.0%	7.4%	-2.9%	2.0%	8.8%
O=c1oc2ccccc2c(NCCO)c1[N+](=O)[O-]	nt	11.2%	7.1%	0.4%	5.8%	1.8%
O=C(CSc1nnc(-c2ccco2)c(-c2ccco2)n1)Nc1ccccc1	25.1µM*	-15.7%[46.1 µM]	?	7.94µM*	2µM*	?
CCN(CC)c1ccc(-n2c(C)cc(C=O)c2C)cc1	2.1%	-16.3%[46.1 µM]	-23.7%	?	10µM*	-5.1%
CCOc1ccc(NC(=O)N2CCC(NC(=O)C(Cc3ccc(OC)c(OC)c3)NC(C)=O)CC2)cc1 (stereo unspecified)	3.3%	5.8%[46.1 µM]	-4.0%	-17.5%	0.0562µM*	3.8%
COc1ccc(CNC(=O)C(C)Sc2ccc(C)cc2)cc1 (stereo unspecified)	nt	-5.5%	-0.2%	-4.1%	14.1µM*	3.6%
CCc1ccc2nc(N3C(=O)C(O)=C(C(=O)c4ccco4)C3c3cccs3)sc2c1 (stereo unspecified)	20µM*	10µM*	-4.7%	?	-2.8%	4.7%
COc1ccccc1CCn1c(=O)c(C)nc2cncnc21	-8.1%	nt	nt	nt	-3.7%	nt
COc1ccccc1NC(=O)NCc1ccc2c(c1)OCO2	-13.8%	-8.8%[46.1 µM]	-2.5%	-5.3%	12.7%	-3.0%
COc1cc(/C=C2/C(=O)N=C(N)N2C)cc(OC)c1OC	15.8µM*	-2.8%[46.1 µM]	-3.4%	-5.7%	?	?
CCCOc1ccc(C2c3c(oc4ccccc4c3=O)C(=O)N2CCCN2CCOCC2)cc1 (stereo unspecified)	-25.8%	?	-3.1%	-14.1%	8.91µM*	-6.3%
COc1ccc(NC(=O)Cn2c(SCc3cccc(Cl)c3)nc3ccncc32)c(OC)c1OC	nt	nt	14.1µM*[quencher]	?	nt	-5.7%
N#C/C(=C\C=C\c1ccccc1)c1nc(-c2ccc(Cl)cc2)cs1	nt	-4.3%	-28.5%	?	1.3%	-9.3%
